# Results reported in PubChem BioAssay AID463173 (ICCB-Longwood Screening Facility, Harvard Medical School, 2010).
# Out of some 52,000 compounds screened, about 1,700 (3.3%) were called active. The full list was thinned out, with actives kept by preference. Unmarked numbers belong to inactive results. Rule as the data show it: active = survival mostly below about 52% (no sharp cut-off); inactive = mostly above about 56%.
# Tested on: Wild type
# Experiment: growth inhibition of S. aureus wild type versus tarO mutant, primary screen, teichoic acid synthesis inhibitors, RN4220, OD600 (AID 463173)
# Conditions: S. aureus RN4220 wild type/DeltatarO growth, OD600, 18 h, stronger effect = lower value, concentration not given here
row,SMILES,survival
1,NC(=O)CN1C2CCC1CC(NC(=O)C1CC1)C2 (stereo not drawn),103%
2,COc1cccc(-n2c(/C=C/c3ccccc3O)nc3ccccc3c2=O)c1,20%
3,O=S1(=O)N(Cc2ccccc2Cl)CCCN1Cc1ccccc1Cl,-4% (active)
4,O=C(Nc1ccc2c(c1)OCO2)c1cccn(Cc2ccc(F)cc2)c1=O,59%
5,Cc1cccc2sc(NC(=O)c3cccn(Cc4ccccc4)c3=O)nc12,78%
6,CCCc1nc2ccccc2c(=O)n1-c1ccccc1,127%
7,CCc1cc2c(s1)NC(=O)CN=C2c1cccs1,112%
8,Cc1cccc(-n2c(/C=C/c3c(C)[nH]c4ccccc34)nc3ccccc3c2=O)c1,108%
9,O=C(c1ccc2c(c1)N(Cc1ccc(F)cc1Cl)C(=O)c1ccccc1S2)N1CCC2(CC1)OCCO2,78%
10,COC(=O)c1ccc(NC(=O)c2cccn(Cc3ccccc3C)c2=O)cc1,88%
11,O=C1NC(=O)N(Cc2ccco2)C(=O)/C1=C\c1ccco1,111%
12,CCCCn1c(=O)c(C(=O)NC)c(O)c2ccccc21,112%
13,CC(C)(C)c1ccc(C(=O)Nc2ccc(Cl)cc2C(=O)c2ccccc2)cc1,3% (active)
14,COC(=O)C1=C(C)OC(N)=C(C#N)C12C(=O)Nc1ccc(C)cc12 (stereo not drawn),96%
15,Cc1ccccc1-n1c(/C=C/c2ccccc2F)nc2ccccc2c1=O,7% (active)
16,CSc1ncc(C(=O)Nc2ccc(Cl)cc2C(=O)c2ccccc2)c(C)n1,88%
17,CCOc1nc(NCc2ccco2)nc(N2CC3CC(C2)c2cccc(=O)n2C3)n1 (stereo not drawn),104%
18,COc1ccccc1NC(=O)N(Cc1ccc2c(c1)OCO2)C1CCN(Cc2ccccc2)CC1,78%
19,Cc1cccc(-n2c(/C=C/c3ccccc3O)nc3ccccc3c2=O)c1,12%
20,CCOc1ccc(CC2(CCc3ccncc3)C(=O)NC(=O)NC2=O)cc1,96%
21,CCSc1nnc(NC(=O)c2cccn(Cc3ccccc3Cl)c2=O)s1,71%
22,Cc1cc(-n2c(/C=C/c3ccc(Br)s3)nc3ccccc3c2=O)ccc1Br,66%
23,N#Cc1cc2c(nc1SCC(=O)Nc1ccc(Cl)c(C(F)(F)F)c1)C1CCN2CC1,2% (active)
